The text below walks through data of PubChem BioAssay (Tox21).

“And” between values parts separate entries of the source, which are not always exact repeats. Equal entries are not always repeated. Results filed as inconclusive are left out. Some structures have more than one record in an assay (separate samples or runs), and their calls can disagree. The source made the active and inactive calls. Unless noted, calls come from the whole dose curve; as a rule, active = well fitted curve in the direction sought with a large enough effect in the repeat runs; inconclusive = weak or mixed curves; inactive = no such curve, though single readings can be large; an effect the other way counts as inactive or inconclusive.

Test [1] is described as follows: qHTS assay for identifying genotoxic compounds that show differential cytotoxicity against isogenic chicken DT40 cell lines with known DNA damage response pathways - wild type cell line (AID 743012). Note: nearly all actives have a fitted effect of over 60% in size. Note: potency is the fitted concentration of half-maximal effect. The gist of the method: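 Cells (DT40 wild type, 300/well) are treated with DMSO-dissolved compounds after a ~0.5 h pre-incubation and kept 40 h at 37 C/5% CO2. Viability is then measured by CellTiter-Glo luminescence following 30 min at room temperature.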
Background: Quantitative high-throughput screening tests each substance at several concentrations.

Test [2] is described as follows: qHTS assay for identifying genotoxic compounds that show differential cytotoxicity against isogenic chicken DT40 cell lines with known DNA damage response pathways - Rev3 mutant cell line (AID 743014). Note: nearly all actives have a fitted effect of over 55% in size. Note: potency is the fitted concentration of half-maximal effect.
The nature of test [3]: qHTS assay for identifying genotoxic compounds that show differential cytotoxicity against isogenic chicken DT40 cell lines with known DNA damage response pathways - Rad54/Ku70 mutant cell line (AID 743015). Note: nearly all actives have a fitted effect of over 60% in size. Note: potency is the fitted concentration of half-maximal effect.
The nature of test [4]: qHTS assay to identify small molecule antagonists of the androgen receptor (AR) signaling pathway - cell viability counter screen (AID 743033; note: nearly all actives have a fitted effect of over 45% in size).
Test [5] can be described thus: qHTS assay to identify small molecule antagonists of the glucocorticoid receptor (GR) signaling pathway - cell viability counter screen (AID 720693). Note: nearly all actives have a fitted effect of over 55% in size.
A short description of test [6]: qHTS assay to identify small molecule antagonists of the androgen receptor (AR) signaling pathway using the MDA cell line - cell viability counter screen (AID 743041; note: nearly all actives have a fitted effect of over 45% in size). The gist of the method: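 Cells were plated at 3,000 per well and left 5 h. Compounds in DMSO were then pinned in, followed by R1881. After 16 h at 37C, CellTiter-Fluor fluorescence gave viability.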

For test [7], the target named is Androgen receptor (Homo sapiens) (UniProt P10275). The test can be described thus: qHTS assay to identify small molecule antagonists of the androgen receptor (AR) signaling pathway (AID 743035; active = well fitted inhibition curve with a large enough effect in the signal ratio in the repeat runs, not every such curve was filed as active; the % refers to the signal ratio). The gist of the method:
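Antagonism is scored as loss of R1881-driven beta-lactamase reporter expression in HEK293 cells carrying the reporter under a UAS element, after 16 h co-treatment at 37C and a 2 h room-temperature FRET substrate read.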

For test [8] the target is unchanged. Nature of the test: qHTS assay to identify small molecule agonists of the androgen receptor (AR) signaling pathway (AID 743036; active = well fitted activation curve with a large enough effect in the signal ratio in the repeat runs, with a control signal flat, not every such curve was filed as active; the % refers to the signal ratio). The essentials:
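AR-UAS-bla HEK293 cells, plated 4 h before dosing, were treated with compound for 16 h at 37C. beta-Lactamase reporter read after 2 h with LiveBLAzer B/G FRET substrate at room temperature.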

Test [9] has the same target. The test can be described thus: qHTS assay to identify small molecule agonists of the androgen receptor (AR) signaling pathway using the MDA cell line (AID 743040; note: nearly all actives have a fitted effect of over 20% in size). The essentials: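 Cells plated, 5 h at 37C/0% CO2; compound or DMSO pinned; 16 h at 37C; ONE-Glo added; luminescence measured after 30 min at room temperature. Reporter line: MDA-kb2 with MMTV-luciferase responsive to AR and GR.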

Test [10] shares this target. Nature of the test: qHTS assay to identify small molecule antagonists of the androgen receptor (AR) signaling pathway using the MDA cell line (AID 743042; note: nearly all actives have a fitted effect of over 55% in size). The essentials:
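Antagonist mode: compounds plus R1881 agonist added to MDA-kb2 AR-luc cells, incubated 16 h at 37C. Luciferase reporter luminescence quantified, with multiplexed CellTiter-Fluor readout for cell viability.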

Sequence of Androgen receptor (Homo sapiens) (P10275 whole entry, looked up): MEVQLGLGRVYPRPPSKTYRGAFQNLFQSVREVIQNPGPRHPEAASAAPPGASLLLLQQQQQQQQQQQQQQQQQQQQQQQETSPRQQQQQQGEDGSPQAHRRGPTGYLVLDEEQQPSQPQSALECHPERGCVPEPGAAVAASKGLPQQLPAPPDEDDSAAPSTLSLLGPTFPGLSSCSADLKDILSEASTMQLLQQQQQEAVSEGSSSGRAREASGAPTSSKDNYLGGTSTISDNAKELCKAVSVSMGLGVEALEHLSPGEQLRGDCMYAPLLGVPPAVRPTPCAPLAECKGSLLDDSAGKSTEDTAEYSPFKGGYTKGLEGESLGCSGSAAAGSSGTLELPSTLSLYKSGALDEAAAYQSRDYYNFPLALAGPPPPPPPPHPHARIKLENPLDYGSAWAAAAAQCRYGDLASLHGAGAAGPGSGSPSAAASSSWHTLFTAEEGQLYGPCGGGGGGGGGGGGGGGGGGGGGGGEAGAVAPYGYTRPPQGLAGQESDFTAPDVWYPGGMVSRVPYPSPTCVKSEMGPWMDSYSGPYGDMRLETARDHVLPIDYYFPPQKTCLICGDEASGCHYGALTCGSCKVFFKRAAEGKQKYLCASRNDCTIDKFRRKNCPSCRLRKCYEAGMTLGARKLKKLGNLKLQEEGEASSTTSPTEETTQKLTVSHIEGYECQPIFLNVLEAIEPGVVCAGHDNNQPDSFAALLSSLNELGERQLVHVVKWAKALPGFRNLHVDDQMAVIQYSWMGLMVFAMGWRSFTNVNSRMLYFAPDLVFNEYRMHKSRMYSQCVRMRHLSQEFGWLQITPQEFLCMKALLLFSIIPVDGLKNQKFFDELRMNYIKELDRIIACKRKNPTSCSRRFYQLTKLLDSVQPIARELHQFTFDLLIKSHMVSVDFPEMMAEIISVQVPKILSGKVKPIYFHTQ

As for `C/C=C/c1ccc2c(c1)OCO2`, the Potency entry in [1], in test [2] and in test [3] was “inactive” in each case. Moreover, the outcome in [4] was inactive.

On to `Cc1ccc(N=C=O)cc1N=C=O`, for which the Potency entry in test [1] and in [2] was “inactive” in each case. Also, in [3], the Potency is 62.7 µM (active) and inactive. Also, the call in test [4] was inactive.

`Oc1ccc(Cl)cc1`: the Potency entry in test [5], in [1], in test [2] and in test [3] was “inactive” each time. Further, the outcome in test [4] and in test [6] was inactive.

Turning to `CCOP(=S)(OCC)Oc1ccc([N+](=O)[O-])cc1`, the Potency result in test [5], in test [1], in test [2] and in [3] was “inactive” throughout. The call in [4] and in [6] was inactive.

For the compound `N#CN=C(N)N`, the Potency result in [5], in test [1], in test [2] and in test [3] was “inactive” in each case. The compound was classed as inactive in test [4] and in [6].

As to `Cc1ccccc1N`, the Potency entry in test [1], in test [2] and in test [3] was “inactive” each time. Besides, the result in test [4] was inactive.

As to `O=[N+]([O-])c1ccc(Cl)c(Cl)c1`, the Potency entry in test [1], in test [2] and in test [3] was “inactive” each time. Also, in [4], the outcome was inactive.

Turning to `O=C(O)C(Br)Br`, the Potency entry in [1], in [2] and in test [3] was “inactive” throughout. In addition, the call in test [4] was inactive.

Regarding `Cc1cc(Cl)ccc1OC(C)C(=O)O` (configuration not stated), the Potency result in test [5], in test [1], in test [2] and in [3] was “inactive” throughout. In addition, the result in test [4] and in [6] was inactive.

In the case of `CNc1cnn(-c2cccc(C(F)(F)F)c2)c(=O)c1Cl`, the Potency entry in test [5], in test [1] and in [3] was “inactive” each time. In addition, the Potency result in test [2] was “inactive and 61.1 µM (active)”. The call in test [4] and in test [6] was inactive.

With `O=[N+]([O-])c1cc([As](=O)(O)O)ccc1O`, the Potency entry in test [1], in test [2] and in [3] was “inactive” throughout. Further, the compound was classed as inactive in [4].

Turning to `CCNc1nc(Cl)nc(NC(C)C)n1`, the Potency result in test [5], in [1], in test [2] and in [3] was “inactive” throughout. Besides, the compound was classed as inactive in test [4] and in test [6].

Regarding `Nc1cccc(Cl)c1`, the Potency result in [5], in test [1], in [2] and in test [3] was “inactive” in each case. Besides, the result in test [4] and in [6] was inactive.

`CNC(=O)Oc1cccc2ccccc12`: the Potency result in [5], in test [2] and in test [3] was “inactive” in each case. Also, the compound was classed as inactive in test [4].

For the compound `Nc1ncc([N+](=O)[O-])s1`, the Potency result in test [1], in [2] and in test [3] was “inactive” throughout. Moreover, the call in test [4] was inactive.

For the compound `Oc1c(Br)cc(Br)cc1Br`, the Potency entry in test [5], in test [1], in [2] and in test [3] was “inactive” in each case. In addition, the call in test [4] and in test [6] was inactive.

As to `C=CC(=O)OCC(CC)CCCC` (configuration not stated), in test [5], the Potency result was “inactive”. Further, the call in [4] and in [6] was inactive.

As to `Cc1cccc(C)c1N`, the Potency entry in [1], in test [2] and in [3] was “inactive” each time. Moreover, in test [4], the call was inactive.

Consider `OC[C@@H](O)[C@H]1O[C@@H]2O[C@H](C(Cl)(Cl)Cl)O[C@@H]2[C@H]1O`, for which the Potency result in test [1], in test [2] and in test [3] was “inactive” each time. In addition, the result in test [4] and in test [6] was inactive.

As for `O=C(O)CCCc1ccc(N(CCCl)CCCl)cc1`, the Potency in [1] was 21.1 µM (active) and 770 nM (active); in test [2] it was 1.88 µM (active) and 2.18 µM (active) and 43.3 nM (active); in test [3], 3.86 µM (active). Further, the outcome in test [4] and in [6] was inactive.

Regarding `CCCOC(=O)c1ccccc1C(=O)OCCC`, the Potency result in test [1] and in test [3] was “inactive” in each case. Moreover, the compound was called inactive in test [4].

With `CC(=O)C1CCOC1=O` (configuration not stated), the Potency entry in test [1] and in test [3] was “inactive” in each case. In addition, the call in test [4] and in test [6] was inactive.

For the compound `CCOP(=S)(OCC)Oc1cc(C)nc(C(C)C)n1`, the Potency entry in test [1] and in [2] was “inactive” in each case. For the same compound, the Potency entry in test [3] is “inactive and 30.6 µM (active)”. The result in [4] and in test [6] was inactive.

As for `CN1C(=O)CCS(=O)(=O)C1c1ccc(Cl)cc1` (configuration not stated), the Potency result in [1], in [2] and in test [3] was “inactive” each time. In addition, the outcome in test [4] was inactive.

With `Sc1ccccc1`, the Potency entry in test [1], in [2] and in test [3] was “inactive” throughout. Also, the result in test [4] and in [6] was inactive.

Consider `COC(C)(C)CCCC(C)C/C=C/C(C)=C/C(=O)OC(C)C` (configuration not stated), for which, in test [1], the Potency was 29.8 µM (active) and inactive. The Potency entry in test [2], in [3], in [7] and in test [10] was “inactive” throughout. Moreover, the compound was called inactive in test [4], in test [8], in test [9] and in [6].
